According to the supplement of paper PMC11537057:
Counter-ions that a name gives are not always drawn. ± gives the standard deviation of the averaged measurements. The full ranking holds about 1,700 compounds; the median of “cell number in HSV-1-infected wells relative to infected DMSO wells (H2B-RFP signal)” is about 100, and the highest 2% start at about 140. The list comes from a sample in which the highest values are over-represented; it also holds similar structures and randomly drawn compounds.

System: A549 infected with HSV-1
Test: cell number in HSV-1-infected wells relative to infected DMSO wells (H2B-RFP signal); higher = more surviving cells (uninfected or antiviral-protected wells give about 200%; low = toxicity)
Conditions: 10 µM; 48 h; MOI: 0.1
Method: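 Selleck FDA-approved library (L1300) screened in duplicate at 10 µM on A549 H2B-mRuby cells in 384-well plates, infected with HSV-1 strain 17 YFP-ICP4 at MOI 0.1 one hour before drug addition. Imaged after 2 days at 37°C. Cell growth (H2B-RFP) and infection (ICP4-YFP) are expressed as % of DMSO-treated wells. Hits: growth >90% and infection <20% of DMSO.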

Row | SMILES | cell number in HSV-1-infected wells [%]
1 | CCOc1cc(N)c(Cl)cc1C(=O)NCC1CN(Cc2ccc(F)cc2)CCO1 (stereo not given) [Mosapride Citrate] | 89.7 ± 13
2 | CCOc1cc(N)c(Cl)cc1C(=O)NCC1CN(Cc2ccc(F)cc2)CCO1 (stereo not given) [Mosapride] | 92.8 ± 14
3 | Cc1cccc(C)c1N(CC(=O)Nc1ccc(-c2ncon2)cc1)C(=O)C1CCS(=O)(=O)CC1 [Amenamevir] | 214 ± 5.9
4 | O=C1CC[C@@H](C(=O)N2CSC[C@H]2C(=O)O)N1 [Pidotimod] | 82.1 ± 7.1
5 | CCOc1ccc(Cc2cc([C@]34OC[C@](CO)(O3)[C@@H](O)[C@H](O)[C@H]4O)ccc2Cl)cc1 [Ertugliflozin] | 116 ± 8.7
6 | O=C([O-])c1ccccc1.[Na+] [Sodium benzoate] | 83.2 ± 14
7 | COC(=O)N(C)c1c(N)nc(-c2nn(Cc3ccccc3F)c3ncccc23)nc1N [Riociguat (BAY 63-2521)] | 108 ± 15
8 | CCN1CCC[C@H]1CNC(=O)c1cc(S(N)(=O)=O)ccc1OC [Levosulpiride] | 94.939 ± 0.086
9 | Cc1c(F)cc(C(=O)NC2CC2)cc1-c1ccc(C(=O)NCC(C)(C)C)cn1 | 145 ± 44
10 | N[C@@H](CCC(=O)O)C(=O)[O-].[Na+] [L-Glutamic acid monosodium salt] | 94.5 ± 4.2
11 | CC(C)CCCCC(=O)N[C@@H](CCN)C(=O)N[C@H](C(=O)N[C@@H](CCN)C(=O)N[C@H]1CCNC(=O)[C@H]([C@@H](C)O)NC(=O)[C@H](CCN)NC(=O)[C@H](CCN)NC(=O)[C@H](CC(C)C)NC(=O)[C@@H](Cc2ccccc2)NC(=O)[C@H](CCN)NC1=O)[C@@H](C)O [Polymyxin B sulphate] | 132 ± 31
12 | CC(=O)N(CC(O)CN(C(C)=O)c1c(I)c(C(=O)NCC(O)CO)c(I)c(C(=O)NCC(O)CO)c1I)c1c(I)c(C(=O)NCC(O)CO)c(I)c(C(=O)NCC(O)CO)c1I (stereo not given) [Iodixanol] | 79.6 ± 3
13 | COCC(=O)Nc1c(I)c(C(=O)NCC(O)CO)c(I)c(C(=O)N(C)CC(O)CO)c1I (stereo not given) [Iopromide] | 111 ± 26
14 | O=C(NCC(O)CO)c1c(I)c(C(=O)NCC(O)CO)c(I)c(N(CCO)C(=O)CO)c1I (stereo not given) [Ioversol] | 146 ± 6.8
15 | CC(=O)Oc1ccc(C(c2ccc(OC(C)=O)cc2)c2ccccn2)cc1 [Bisacodyl] | 87.8 ± 16
16 | CC[C@H](C)[C@@H]1NC(=O)[C@H](CCCNC(=N)N)NC(=O)[C@H](CC(=O)O)NC(=O)[C@H](CCSC)NC(=O)[C@H](CCCNC(=N)N)NC(=O)CNC(=O)CNC(=O)[C@H](Cc2ccccc2)NC(=O)[C@@H](NC(=O)[C@H](CO)NC(=O)[C@H](CO)NC(=O)[C@H](CCCNC(=N)N)NC(=O)[C@H](CCCNC(=N)N)NC(=O)[C@H](CC(C)C)NC(=O)[C@@H](N)CO)CSSC[C@@H](C(=O)N[C@@H](CC(N)=O)C(=O)N[C@@H](CO)C(=O)N[C@@H](Cc2ccccc2)C(=O)N[C@@H](CCCNC(=N)N)C(=O)N[C@@H](Cc2ccc(O)cc2)C(=O)O)NC(=O)CNC(=O)[C@H](CC(C)C)NC(=O)CNC(=O)[C@H](CO)NC(=O)[C@H](CCC(N)=O)NC(=O)[C@H](C)NC(=O)CNC1=O [Carperitide Acetate] | 131 ± 1.4
17 | O=C(O)CCCC[C@@H]1CCSS1 (racemic) [Thioctic acid] | 134 ± 60
18 | CNC(=O)c1ccc(N2C(=S)N(c3ccc(C#N)c(C(F)(F)F)c3)C(=O)C2(C)C)cc1F [Enzalutamide (MDV3100)] | 95.9 ± 2.1

Row | SMILES | cell number in HSV-1-infected wells [%]
19 | CC(C)C(=O)Nc1ccc([N+](=O)[O-])c(C(F)(F)F)c1 [Flutamide] | 110 ± 2.2
20 | CC1(C)NC(=O)N(c2ccc([N+](=O)[O-])c(C(F)(F)F)c2)C1=O [Nilutamide] | 150 ± 36
21 | OC1CC2CCC(C1)N2 (stereo not given) [Nortropine Hydrochloride] | 105 ± 10
22 | COC(=O)C1=C(C)NC(C)=C(C(=O)OC2CCCN(Cc3ccccc3)C2)C1c1cccc([N+](=O)[O-])c1 (stereo not given) [Benidipine HCl] | 85.5 ± 9.3
23 | CCC[C@@H]1C[C@@H](C(=O)N[C@@H]([C@H]2O[C@H](SC)[C@H](O)[C@@H](O)[C@H]2O)[C@H](C)Cl)N(C)C1 [Clindamycin HCl] | 99.4 ± 5.8
24 | CCC[C@@H]1C[C@@H](C(=O)N[C@@H]([C@H]2O[C@H](SC)[C@H](OP(=O)(O)O)[C@@H](O)[C@H]2O)[C@H](C)Cl)N(C)C1 [Clindamycin Phosphate] | 101 ± 12
25 | CCC[C@@H]1C[C@@H](C(=O)N[C@@H]([C@H]2O[C@H](SC)[C@H](O)[C@@H](O)[C@H]2O)[C@H](C)Cl)N(C)C1 [Clindamycin] | 88 ± 4
26 | CCC[C@@H]1C[C@@H](C(=O)N[C@@H]([C@H]2O[C@H](SC)[C@H](O)[C@@H](O)[C@H]2O)[C@@H](C)O)N(C)C1 [Lincomycin Hydrochloride Monohydrate] | 150 ± 39
27 | CCC[C@@H]1C[C@@H](C(=O)N[C@@H]([C@H]2O[C@H](SC)[C@H](O)[C@@H](O)[C@H]2O)[C@@H](C)O)N(C)C1 [Lincomycin HCl] | 133 ± 16
28 | CCOc1cc2ncc(C#N)c(Nc3ccc(OCc4ccccn4)c(Cl)c3)c2cc1NC(=O)/C=C/CN(C)C [Neratinib (HKI-272)] | 63.62 ± 0.22
29 | CC(C)(Oc1ccc(Cl)cc1)C(=O)OCCOC(=O)c1cccnc1 [Etofibrate] | 129 ± 12
30 | OCc1cc([C@@H](O)CNCCCCCCOCCOCc2c(Cl)cccc2Cl)ccc1O [Vilanterol Trifenate] | 25.9 ± 8.8
31 | N[C@@H](Cc1ccc(N(CCCl)CCCl)cc1)C(=O)O [Melphalan] | 72.2 ± 27
32 | CCOc1ccccc1OCCN[C@H](C)Cc1ccc(OC)c(S(N)(=O)=O)c1 [Tamsulosin hydrochloride] | 132 ± 8.6
33 | COc1ccc2c(c1)[C@]13CCCC[C@@H]1[C@H](C2)N(C)CC3 [Dextromethorphan hydrobromide hydrate] | 146 ± 7.2
34 | Cc1ccc2c(c1)[C@]13CCCC[C@@H]1[C@H](C2)N(C)CC3 [Dimemorfan phosphate] | 127 ± 24
35 | C=C1/C(=C\C=C2/CCC[C@]3(C)[C@@H]([C@H](C)/C=C/[C@H](C)C(C)C)CC[C@@H]23)C[C@@H](O)C[C@@H]1O [Doxercalciferol] | 100 ± 23
